{
  "source": "ChEMBL document CHEMBL3988442",
  "about": "“University of Dundee, Small-Polar-MMV Screening Library” (2021)",
  "system": "Trypanosoma brucei",
  "assay": "Trypanosoma brucei 72 hour study",
  "format": "functional, organism-based",
  "parameters": "scale not given: in the data most compounds retested in dose-response had high values",
  "note": "Screen size: about 66,000 compounds; about 960 (1.5%) showed an effect of 50% or more. For the sample, strong results were picked, then their nearest neighbours and some compounds at random.",
  "data": [
    {"smiles": "c1cc(-c2nc3c(c(NCCn4ccnn4)n2)CCNCC3)ccn1", "values": [
      {"measurement": "Percent Effect", "setting": "30 µM, 30.03 µM", "result": -15.86, "unit": "%"}
    ]},
    {"smiles": "O=C(Nc1cccc(F)c1)NC1CCN(Cc2ccncc2)CC1", "values": [
      {"measurement": "Percent Effect", "setting": "30.3 µM, […]", "result": -25.17, "unit": "%"}
    ]},
    {"smiles": "Cl.NC1CCc2nc(-c3ccncc3)nc(Nc3cccc(F)c3)c2C1", "note": "(centres undefined)", "values": [
      {"measurement": "Percent Effect", "setting": "30.3 µM, […]", "result": 99.62, "unit": "%"}
    ]},
    {"smiles": "CS(=O)(=O)NCc1ncn2c1CN(Cc1cccs1)CCC2.O=C(O)C(F)(F)F.O=C(O)C(F)(F)F", "values": [
      {"measurement": "Percent Effect", "setting": "30 µM, 30.03 µM", "result": 32.32, "unit": "%"}
    ]},
    {"smiles": "Cc1c(C(=O)NCCC(=O)N2CCOCC2)sc2ccc(F)cc12", "values": [
      {"measurement": "Percent Effect", "setting": "30 µM, 30.03 µM", "result": -29.66, "unit": "%"}
    ]},
    {"smiles": "CN1C[C@]2(CC[C@@H](C(=O)O)CC2)Oc2ccccc2C1=O", "values": [
      {"measurement": "Percent Effect", "setting": "30.3 µM, […]", "result": -13.61, "unit": "%"}
    ]},
    {"smiles": "C[C@@H]1CN(C(=O)c2cccs2)C[C@]12CCN(CCN(C)C)C2=O.O=C(O)C(F)(F)F", "values": [
      {"measurement": "Percent Effect", "setting": "30.3 µM, […]", "result": -25.2, "unit": "%"}
    ]},
    {"smiles": "O=C(O)C(F)(F)F.O=C(O)C(F)(F)F.c1nc2n(c1CN1CCCCC1)CCN(C1CCOC1)CC2", "note": "(centres undefined)", "values": [
      {"measurement": "Percent Effect", "setting": "30 µM, 30.03 µM", "result": -102.4, "unit": "%"}
    ]},
    {"smiles": "c1nc2n(c1CN1CCCC1)CCN(C1CCOCC1)CC2", "values": [
      {"measurement": "Percent Effect", "setting": "30 µM, 30.03 µM", "result": 51.58, "unit": "%"}
    ]},
    {"smiles": "c1nc2n(c1CN1CCOCC1)CCN(C1CCOC1)CC2", "note": "(centres undefined)", "values": [
      {"measurement": "Percent Effect", "setting": "30 µM, 30.03 µM", "result": -183.8, "unit": "%"}
    ]},
    {"smiles": "Cl.O=C(NCCO)C1(Cc2ccccc2-c2cccnc2)CCOCC1", "values": [
      {"measurement": "Percent Effect", "setting": "30.3 µM, […]", "result": -4.855, "unit": "%"}
    ]},
    {"smiles": "COC1COC2(CCN(Cc3ccc4c(c3)OCO4)CC2)C1.O=C(O)C(F)(F)F", "note": "(centres undefined)", "values": [
      {"measurement": "Percent Effect", "setting": "30.3 µM, […]", "result": -15.29, "unit": "%"}
    ]},
    {"smiles": "Br.Cc1ncc(C(=O)N2CCOC(C(=O)N3CCCCCC3)C2)c(C)n1", "note": "(centres undefined)", "values": [
      {"measurement": "Percent Effect", "setting": "30.3 µM, […]", "result": -22.96, "unit": "%"}
    ]},
    {"smiles": "O=C(NCCN1CCOCC1)c1ccc(-n2ccc3ccccc32)s1", "values": [
      {"measurement": "Percent Effect", "setting": "30 µM, 30.03 µM", "result": 63.33, "unit": "%"}
    ]},
    {"smiles": "O=C(NCCCN1CCOCC1)c1ccc(-n2ccc3ccccc32)s1", "values": [
      {"measurement": "Percent Effect", "setting": "30 µM, 30.03 µM", "result": -4.421, "unit": "%"}
    ]},
    {"smiles": "Cn1ccc2c(C(=O)NCCCN3CCCC3)cccc21", "values": [
      {"measurement": "Percent Effect", "setting": "30 µM, 30.03 µM", "result": -4.832, "unit": "%"}
    ]},
    {"smiles": "O=C(NCCCN1CCCC1=O)c1ccc(-n2ccc3ccccc32)s1", "values": [
      {"measurement": "Percent Effect", "setting": "30 µM, 30.03 µM", "result": 23.58, "unit": "%"}
    ]},
    {"smiles": "CCN(CC)CCNC(=O)c1ccc(-n2ccc3ccccc32)s1", "values": [
      {"measurement": "Percent Effect", "setting": "30 µM, 30.03 µM", "result": -12.39, "unit": "%"}
    ]},
    {"smiles": "O=C(NCCCN1CCCCC1)c1ccc(-n2ccc3ccccc32)s1", "values": [
      {"measurement": "Percent Effect", "setting": "30 µM, 30.03 µM", "result": 80.76, "unit": "%"}
    ]},
    {"smiles": "COc1cc(Oc2cnc3ccccc3n2)ccc1CN1CCCC1", "values": [
      {"measurement": "Percent Effect", "setting": "30 µM, 30.03 µM", "result": -18.27, "unit": "%"}
    ]},
    {"smiles": "CC1CCCCN1C(=O)c1n[nH]c(=O)c2ccccc12", "note": "(centres undefined)", "values": [
      {"measurement": "Percent Effect", "setting": "30.3 µM, […]", "result": -7.93, "unit": "%"}
    ]},
    {"smiles": "Cn1nnc2c1CCN(Cc1ccncc1)C2COCC1CC1.O=C(O)C(F)(F)F.O=C(O)C(F)(F)F", "note": "(centres undefined)", "values": [
      {"measurement": "Percent Effect", "setting": "30 µM, 30.03 µM", "result": 49.24, "unit": "%"}
    ]},
    {"smiles": "CCOCc1ccccc1NC(=O)NCC(C)(O)c1ccsc1", "note": "(centres undefined)", "values": [
      {"measurement": "Percent Effect", "setting": "30 µM, 30.03 µM", "result": 56.33, "unit": "%"}
    ]},
    {"smiles": "CCOCc1ccccc1NC(=O)NCC(C)(O)c1cccs1", "note": "(centres undefined)", "values": [
      {"measurement": "Percent Effect", "setting": "30 µM, 30.03 µM", "result": -46.58, "unit": "%"}
    ]},
    {"smiles": "CCOCc1ccccc1NC(=O)NCC(C)(O)c1cc(C)oc1C", "note": "(centres undefined)", "values": [
      {"measurement": "Percent Effect", "setting": "30 µM, 30.03 µM", "result": -15.34, "unit": "%"}
    ]},
    {"smiles": "Cc1nonc1CN(C)c1nc(-c2ccco2)nc2c1CCN(C)CC2", "values": [
      {"measurement": "Percent Effect", "setting": "30 µM, 30.03 µM", "result": -56.96, "unit": "%"}
    ]},
    {"smiles": "Cc1ccc(-c2nc(CCNC(=O)NC3CCC(O)CC3)co2)cc1", "note": "(centres undefined)", "values": [
      {"measurement": "Percent Effect", "setting": "10 µM", "result": -4.374, "unit": "%"},
      {"measurement": "Percent Effect", "setting": "30.3 µM, […]", "result": 17.54, "unit": "%"}
    ]},
    {"smiles": "O=C(NCCc1coc(-c2ccc(F)cc2)n1)NC1CCC(O)CC1", "note": "(centres undefined)", "values": [
      {"measurement": "Percent Effect", "setting": "30 µM, 30.03 µM", "result": -16.25, "unit": "%"}
    ]},
    {"smiles": "O=C(NCCc1coc(-c2ccccc2)n1)NC1CC1", "values": [
      {"measurement": "Percent Effect", "setting": "10 µM", "result": 101.4, "unit": "%"},
      {"measurement": "Percent Effect", "setting": "30.3 µM, […]", "result": 100, "unit": "%"}
    ]},
    {"smiles": "O=C(NCCc1coc(-c2ccc(F)cc2)n1)NC1CC1", "values": [
      {"measurement": "Percent Effect", "setting": "10 µM", "result": 99.81, "unit": "%"},
      {"measurement": "Percent Effect", "setting": "30.3 µM, […]", "result": 99.45, "unit": "%"}
    ]},
    {"smiles": "Cc1ccc(-c2nc(CCNC(=O)NC3CCN(C)CC3)co2)cc1", "values": [
      {"measurement": "Percent Effect", "setting": "30 µM, 30.03 µM", "result": 6.387, "unit": "%"}
    ]},
    {"smiles": "COc1ccc(-c2nc(CCNC(=O)NC3CCC(O)CC3)co2)cc1", "note": "(centres undefined)", "values": [
      {"measurement": "Percent Effect", "setting": "30 µM, 30.03 µM", "result": -54.4, "unit": "%"}
    ]},
    {"smiles": "CO[C@@H]1CN(c2ccccc2)S(=O)(=O)[C@@]12CCN(C(=O)N(C)C)C2", "values": [
      {"measurement": "Percent Effect", "setting": "30.3 µM, […]", "result": 5.082, "unit": "%"}
    ]},
    {"smiles": "O=C1C[C@H]2CC[C@@H](CN1)N2C(=O)CCc1ccsc1", "values": [
      {"measurement": "Percent Effect", "setting": "30.3 µM, […]", "result": 5.085, "unit": "%"}
    ]},
    {"smiles": "CCc1n[nH]c(C2CN(C(=O)c3ncoc3C(C)C)CCO2)n1", "note": "(centres undefined)", "values": [
      {"measurement": "Percent Effect", "setting": "30.3 µM, […]", "result": 10.22, "unit": "%"}
    ]},
    {"smiles": "Cc1sc2nc(CCN)nc(N(C)CCCC3CCCO3)c2c1C", "note": "(centres undefined)", "values": [
      {"measurement": "Percent Effect", "setting": "30 µM, 30.03 µM", "result": 73.15, "unit": "%"}
    ]},
    {"smiles": "COCCN(CC1CC1)c1nc(CCN)nc2ccccc12", "values": [
      {"measurement": "Percent Effect", "setting": "30 µM, 30.03 µM", "result": 27.63, "unit": "%"}
    ]},
    {"smiles": "COCCN(Cc1cccs1)c1nc(CCN)nc2ccccc12", "values": [
      {"measurement": "Percent Effect", "setting": "30 µM, 30.03 µM", "result": 3.665, "unit": "%"}
    ]},
    {"smiles": "COCCN(CC1CC1)c1nc(CCN)nc2sc(C)c(C)c12", "values": [
      {"measurement": "Percent Effect", "setting": "30 µM, 30.03 µM", "result": 105.1, "unit": "%"}
    ]},
    {"smiles": "CCN(CCN(C)C)c1nc(CCN)nc2sc(C)c(C)c12", "values": [
      {"measurement": "Percent Effect", "setting": "30 µM, 30.03 µM", "result": -19.52, "unit": "%"}
    ]},
    {"smiles": "Cc1sc2nc(CCN)nc(N(CCN(C)C)CC3CCCO3)c2c1C", "note": "(centres undefined)", "values": [
      {"measurement": "Percent Effect", "setting": "30 µM, 30.03 µM", "result": 33.05, "unit": "%"}
    ]},
    {"smiles": "O=C(O)C(F)(F)F.O=C1CCC2(CCN(Cc3nccs3)CC2)N1Cc1ccccc1", "values": [
      {"measurement": "Percent Effect", "setting": "30 µM, 30.03 µM", "result": -8.129, "unit": "%"}
    ]},
    {"smiles": "O=C(O)C(F)(F)F.O=C1CC[C@H]2[C@H](CCN2C(=O)C2CCOC2)N1Cc1ccncc1", "note": "(some centres undefined)", "values": [
      {"measurement": "Percent Effect", "setting": "30 µM, 30.03 µM", "result": -22.31, "unit": "%"}
    ]},
    {"smiles": "Cc1noc(C)c1CN1C[C@H](OCC2CCN(C)CC2)[C@H]2COC[C@H]21.O=C(O)C(F)(F)F.O=C(O)C(F)(F)F", "values": [
      {"measurement": "Percent Effect", "setting": "30.3 µM, […]", "result": -21.15, "unit": "%"}
    ]},
    {"smiles": "Cc1nc(COCC2CN(C(=O)N(C)C)Cc3nccn3C2)cs1.O=C(O)C(F)(F)F", "note": "(centres undefined)", "values": [
      {"measurement": "Percent Effect", "setting": "30.3 µM, […]", "result": -49.05, "unit": "%"}
    ]},
    {"smiles": "CCn1ncc2c1C(COC)CN(Cc1cccnc1)C2.O=C(O)C(F)(F)F.O=C(O)C(F)(F)F.O=C(O)C(F)(F)F", "note": "(centres undefined)", "values": [
      {"measurement": "Percent Effect", "setting": "30.3 µM, […]", "result": -94.72, "unit": "%"}
    ]}
  ]
}
